Bioassay records: PubChem, National Center for Advancing Translational Sciences (NCATS)
This is a sample that favours compounds with a hit; in the whole collection about 1% have one here.
KinaseGlo FLuc: Counterscreen for Luciferase (Kinase-Glo TM) Inhibition; Kinase-Glo luciferase, ATP luminescence, 8 min; Luciferin 4-monooxygenase (Photuris pensylvanica), Q27757; actives 0.28% (n = 200,000); Potency, µM (doses to about 38.3 µM), inactives show at the highest dose activity change, negative = inhibition, most hits filed as inhibitors; also: potency is read from the fitted curve at half-maximal effect; % is scaled to controls: 0 for no effect and ±100 for the full control effect; nearly all actives have a fitted effect of over 60% in size
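Light output from Kinase-Glo luciferase with luciferin and 10 uM ATP in 50 mM imidazole pH 7.2, KCl, MgCl2, Tween 20, BSA; compound pin-delivered, 8-min ambient incubation, then luminescence read.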
RXFP1 antag: qHTS Assay for Antagonists of the Relaxin Receptor RXFP1; Relaxin receptor 1 (Homo sapiens), Q9HBX9; HEK293-RXFP1, relaxin-stimulated cAMP HTRF, 30 min; hits give low values; activity change, negative = inhibition, % at 57.5 µM; actives 0.59% (n = 350,000); AID 1259400, 2018;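 active = activity change of -60% or lower, but not beyond a set lower limit; inconclusive = change between -60% and -40%, or beyond the set limit; inactive = change above -40%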; also: % is scaled to controls: 0 for no effect and ±100 for the full control effect
Target sequence (Q9HBX9 whole entry, looked up): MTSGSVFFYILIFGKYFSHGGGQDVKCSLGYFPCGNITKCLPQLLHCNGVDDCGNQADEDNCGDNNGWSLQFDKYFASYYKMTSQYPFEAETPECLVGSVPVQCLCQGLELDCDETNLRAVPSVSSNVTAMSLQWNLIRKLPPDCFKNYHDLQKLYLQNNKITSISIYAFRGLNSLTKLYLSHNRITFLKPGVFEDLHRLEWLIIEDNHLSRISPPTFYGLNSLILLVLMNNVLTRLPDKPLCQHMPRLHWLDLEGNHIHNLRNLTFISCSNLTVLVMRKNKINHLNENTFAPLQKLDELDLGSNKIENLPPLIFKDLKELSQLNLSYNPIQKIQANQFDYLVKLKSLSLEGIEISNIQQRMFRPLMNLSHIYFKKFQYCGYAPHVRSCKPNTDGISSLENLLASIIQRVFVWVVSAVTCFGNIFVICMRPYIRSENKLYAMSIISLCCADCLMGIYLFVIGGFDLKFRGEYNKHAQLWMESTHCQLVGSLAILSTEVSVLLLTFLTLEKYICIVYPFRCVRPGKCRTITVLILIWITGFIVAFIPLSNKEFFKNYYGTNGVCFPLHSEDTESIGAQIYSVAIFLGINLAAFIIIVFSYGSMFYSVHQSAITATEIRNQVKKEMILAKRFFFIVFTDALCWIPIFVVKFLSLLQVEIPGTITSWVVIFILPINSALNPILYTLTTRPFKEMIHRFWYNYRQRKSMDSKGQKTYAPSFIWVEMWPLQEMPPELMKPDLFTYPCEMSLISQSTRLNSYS
miR-21 act: qHTS Assay for Modulators of miRNAs and/orActivators of miR-21; Potency, µM (top dose mostly 38.3 µM), for inactives: top-dose activity change, positive = activation, hits mostly activators; AID 2288, 2010; HeLa miR-21 FLuc reporter, luciferase, 48 h; 340,000 tested, under 10 active;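 also: % of control where 0% means no effect; miR-21 action dims this reporter so a rising signal means less miR-21 action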
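HeLa cells stably expressing CMV-driven firefly luciferase with a downstream miR-21 binding sequence, endogenously expressing miR-21, were treated with titrations (up to about 40uM final) for 48 hours at 37 degree Celsius. Luciferase luminescence was read after lysis.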
gsp antagonist: qHTS for Antagonists of gsp, the Etiologic Mutation Responsible for Fibrous Dysplasia/McCune-Albright Syndrome: qHTS. Potency, µM (doses to about 76.9 µM), for the others: at the highest dose activity change, negative = inhibition, hits mostly inhibitors. gsp-mutant cells, cAMP HTRF, 30 min. actives 0.4% (n = 340,000); calls by dose curve; cell line not stated here;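 also: intracellular cAMP measured with PDE inhibitor Ro 20-1724 present during compound exposure; potency is read from the fitted curve at half-maximal effect; % is scaled to controls: 0 for no effect and ±100 for the full control effect; nearly all actives have a fitted effect of over 65% in size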
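Cells in G418 medium, seeded 16-24 h, 37C; buffer exchange to DPBS + 1 mM CaCl2, 0.5 mM MgCl2, 0.05% BSA; cpds in DMSO + […] (300 uM stock), 30 min 37C; HTRF cAMP detection.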
RXFP1 agonist: qHTS Assay for Agonists of the Relaxin Receptor RXFP1. AID 2676, 2010. actives 0.3% (n = 370,000). Relaxin receptor 1 (Homo sapiens), Q9HBX9. Potency, µM (top dose mostly 57.5 µM), inactives show at the top dose activation, actives largely listed as activators. HEK293T-RXFP1 cAMP TR-FRET, 30 min; response scale: percent of porcine relaxin response, buffer zero; also: potency is read from the fitted curve at half-maximal effect; % is scaled to controls: 0 for no effect and ±100 for the full control effect; nearly all actives have a fitted effect of over 60% in size
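Agonist response is measured as cAMP accumulation in an RXFP1-transfected HEK293T line under PDE4 inhibition. Values are scaled between buffer-only and 29 nM porcine relaxin, and EC50s come from standard Hill equation fits.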
gsp agonist: qHTS for Agonist of gsp, the Etiologic Mutation Responsible for Fibrous Dysplasia/McCune-Albright Syndrome: qHTS. gsp mutant cells, cAMP HTRF, 30 min. Potency, µM (highest dose often 76.9 µM), for the others: at the highest dose activation (cAMP increase), hits mostly activators. actives 0.13% (n = 340,000); active = well fitted activation curve with a large enough effect; inconclusive = small, poorly fitted or top-dose-only effect, or another doubt; inactive = no such curve, though single readings can be large or run the other way; cell line not stated here;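 also: phosphodiesterase inhibitor Ro 20-1724 added with compounds to block cAMP breakdown; potency is read from the fitted curve at half-maximal effect; nearly all actives have a fitted effect of over 60% in size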
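Cells stably selected in G418 were plated at 2000/well, grown 16-24 hr, then given compounds in DMSO with the PDE inhibitor […] (300 uM solution added) for 30 min at 37C; cAMP was read by HTRF.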
The depositor's hits bear a star; ? = inconclusive; / = no result given; [ ] = another dose, or the depositor's remark. Unless noted, calls follow the shape of the dose curve; as a rule, active = well fitted curve in the direction sought with a large enough effect; inconclusive = small, poorly fitted or top-dose-only effect, or another doubt; inactive = no such curve, though single readings can be large; an effect the other way counts as inactive or inconclusive.

SMILES | KinaseGlo FLuc | RXFP1 antag | miR-21 act | gsp antagonist | RXFP1 agonist | gsp agonist
O=C(CCS(=O)(=O)c1ccc(Cl)cc1)NCCN1C(=O)S/C(=C\c2ccccc2F)C1=O | 2.6% | -3.9 | -9.3% | 50.1µM* | 1.5% | -2.2%
O=C1CCCc2c(O)cccc21 | / | -3.8 | / | / | / | /
CCOC(=O)N1CCN(C(=O)c2cc(COc3ccc(OC)cc3Cl)on2)CC1 | / | -4.1 | -17.9% | 35.5µM* | -0.5% | -2.4%
Cc1ccc(C)c(S(=O)(=O)C(C#N)c2nc3ccccc3nc2N2CCCC2)c1 (stereo not drawn) | / | -0.3 | -11.5% | 6.0% | -0.9% | 2.5%
Cc1ccc(CNC(=O)C(C)n2nc(C)n3c(cc4sccc43)c2=O)cc1 (stereo not drawn) | / | -10.4 | -3.2% | / | ? | /
CCC(Sc1ccc2nnc(-c3cccnc3)n2n1)C(=O)O (stereo not drawn) | -1.8% | / | 0.0% | 12.0% | 14.1µM* | 2.51µM*
O=S(c1ccccc1)c1ccc2nnnn2n1 (stereo not drawn) | 1.5% | / | / | / | / | /
Cc1ccc(C)c(C(=O)NCCN(C)C)c1 | 2.2% | 6.7 | -0.7% | 20.8% | 1.0% | -34.4%
CC1=C(C)/C(=N\OS(=O)(=O)c2ccccc2)C=CC1=O | -3.4% | -114.0* | ? | ? | -2.7% | 4.5%
CCCCNC(=O)Nc1cc(C)on1 | 1.1% | 16.0 | -8.1% | 14.9% | -0.3% | -1.8%
c1ccc2c(C3=NNC(=NC4CC4)SC3)c[nH]c2c1 | -13.2% | 0.6 | -2.9% | -4.5% | 1.9% | 3.7%
COc1ccc(OC)c(NC(=O)c2nc(S(=O)(=O)Cc3ccc(F)cc3)ncc2Cl)c1 | / | -107.2* | 11.7µM* | / | 5.5% | /
Cc1ccc(/C=C2/C(=O)c3ccc(C(=O)O)cc3C2=O)o1 | -3.9% | 9.0 | 0.3% | -39.7% | 2.2% | 25.9%[15.4 µM]
O=[N+]([O-])c1c(Nc2ccccc2O)cc(Cl)c2nonc12 | / | -75.1* | ? | -20.6% | -2.3% | -18.5%
COc1ccc(C(=O)Nc2cccc(-c3nnc(-c4ccco4)o3)c2)cc1 | 20.5% | -33.6 | 17.8% | ? | 0.2% | -2.0%
Cc1ccc(OCC(=O)N/N=C/C=C/c2ccco2)c(Br)c1 | / | -76.0* | -0.1% | -1.4% | 0.0% | -16.8%
COc1cc(C(CC(=O)Nc2ccc(C)c(F)c2)N2Cc3ccccc3C2=O)cc(OC)c1OC (stereo not drawn) | / | / | -0.7% | / | 2.1% | /
O=[N+]([O-])c1ccc(O)c(Nc2ncnc3ccc(Br)cc23)c1 | / | -9.9 | -2.6% | 35.5µM* | 2.8% | 0.3%
COc1cccc(CNC(=O)C(=O)Nc2c3c(nn2-c2ccccc2)CSC3)c1 | / | -27.4 | -1.5% | / | 3.8% | /
Cc1ccc(-c2noc(C3CCCN(C(=O)c4c(F)cccc4F)C3)n2)cc1 (stereo not drawn) | -1.3% | -12.7 | 2.3% | ? | -0.7% | 7.8%
Cc1ccc(CC(=O)Nc2ccc3c(c2)N(C)C(=O)c2ccccc2S3)cc1 | / | ? | ? | / | 1.9% | /
Cc1ccc(C=C2C(=O)c3ccccc3C2=O)o1 | 11.2µM* | / | -41.6% | 12.1% | 3.2% | 6.1%
COCCn1ccc2c(OCC(=O)Nc3cccc(OC)c3)cccc2c1=O | / | / | -0.2% | / | -0.2% | /
OCC1(Cc2cccc(Cl)c2)CCCN(Cc2ccc(F)c(F)c2)C1 (stereo not drawn) | / | -27.7 | 7.9% | 0.9% | -1.2% | 5.9%[15.4 µM]
COc1ccc(CN2C(=O)c3cccnc3C2=O)cc1S(=O)(=O)NC1CCCCC1C (stereo not drawn) | / | 7.8 | -1.8% | 8.9% | 25.1µM* | ?
